Source: PubChem BioAssay (NCATS)
Inconclusive results are not listed. Calls of active or inactive are those of the source. Unless noted, no rule for the calls is given here.

Legend:
[1] = qHTS Assay for Identifying Gametocytocidal Compounds (AID 743244; active = well fitted curve in the direction sought with a large enough effect; an effect the other way counts as inactive or inconclusive; also: potency is read from the fitted curve at half-maximal effect;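 as to max response: % is scaled to controls: 0 for no effect and ±100 for the full control effect; actives lower the fluorescent signal which means gametocytes are killed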); details: P. falciparum 3D7 stage III-V gametocytes, alamarBlue, 72 h; max response: stronger effect = lower value
Outline: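 A resazurin-based viability read-out was applied to mature P. falciparum gametocytes: 72 h compound treatment, then 24 h dye incubation, with falling fluorescence signalling gametocytocidal effect.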

[2] = qHTS profiling for inhibitors of Plasmodium falciparum (3D7) proliferation (AID 743322);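 also: infected erythrocytes exposed to compound for 72 h before lysis; 100% = DMSO vehicle wells and 0% = 0.29 µM artemisinin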; details: P. falciparum 3D7 proliferation; at 28.7 µM (top of the series)
Outline: (§1)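 Parasite DNA was quantified by SYBR Green I fluorescence (ex 485, em 535 nm) after overnight lysis in saponin/Triton buffer at room temperature. Cultures at 0.3% parasitemia and 2.5% hematocrit were first exposed to compound for 72 h at 37 C; signals were normalised to artemisinin (0.29 uM) and vehicle wells.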

[3] = qHTS profiling for inhibitors of Plasmodium falciparum (DD2) proliferation (AID 743323); details: lower = more inhibition; at 28.7 µM (top of the series)
Outline: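 SYBR Green fluorescence (ex 485, em 535 nm) of lysed cultures gives parasite DNA content; wells normalized to artemisinin (0.29 uM) and DMSO controls. Infected red cells: 0.3% parasitemia, 2.5% hematocrit, 72 h, 37 C.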

[4] = qHTS profiling for inhibitors of Plasmodium falciparum (HB3) proliferation (AID 743324; active = well fitted curve in the direction sought with a large enough effect; an effect the other way counts as inactive or inconclusive;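 also: 100% = DMSO vehicle wells and 0% = artemisinin-treated control wells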); details: Plasmodium falciparum HB3 blood-stage proliferation; at 28.7 µM (top of the series)
Outline: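 SYBR Green fluorescence (485 ex/535 em) of lysed cultures, incubated overnight at room temperature in the dark, quantifies parasite DNA. Infected erythrocytes at 0.3% parasitemia and 2.5% hematocrit were exposed 72 h; values normalized to DMSO and 0.29 uM artemisinin controls.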

[5] = qHTS profiling of the MIPE4 collection as inhibitors of Plasmodium falciparum (3D7) proliferation (AID 743344);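 also: scaled between DMSO vehicle wells and 0.29 µM artemisinin as full inhibition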; details: P. falciparum 3D7 in erythrocytes, SYBR Green DNA fluorescence, 72 h; at 28.5 µM (top of the series) unless noted
Outline: as §1

[6] = qHTS profiling of the MIPE4 collection as inhibitors of Plasmodium falciparum (DD2) proliferation (AID 743345); details: P. falciparum Dd2 in erythrocytes, SYBR Green DNA, 72 h; at 28.5 µM (top of the series) unless noted
Outline: as §1

[7] = qHTS profiling of the MIPE4 collection as inhibitors of Plasmodium falciparum (DD2) proliferation (Rep 2) (AID 743346); details: P. falciparum Dd2 in erythrocytes, SYBR Green DNA, 72 h; at 28.5 µM (top of the series) unless noted
Outline: as §1

[8] = qHTS profiling of the MIPE4 collection as inhibitors of Plasmodium falciparum (HB3) proliferation (AID 743347);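 also: plate controls were DMSO vehicle wells for no effect and artemisinin wells for full effect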; details: P. falciparum HB3 in erythrocytes, SYBR Green DNA, 72 h; at 28.5 µM (top of the series) unless noted
Outline: as §1

[9] = High-throughput drug toxicity screening in the BPDCN cell line Gen2.2 (AID 1224824); details: Gen2.2 BPDCN cells; at 45.8 µM (top of the series) unless noted;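 also: cells exposed to compounds for 48 h before reading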
Outline: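 CellTiter-Glo luminescence read after 48 h compound exposure at 37 C defines viability; percent activity set with DMSO as 100% and bortezomib (9.2 uM final) as 0%. 500 exponentially growing cells per well, RPMI plus 10% FBS.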

[10] = High-throughput drug toxicity screening in the BPDCN cell line Cal-1 (AID 1224825); details: Cal-1 BPDCN cell viability, qHTS; at 45.8 µM (top of the series) unless noted
Outline: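 CellTiter-Glo luminescence after 48 h compound exposure; percent activity scaled with DMSO as 100% and bortezomib (9.2 uM final) as 0%. Cal-1 cells seeded at 500/well in RPMI, 10% FBS, no phenol red.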

[11] = qHTS assay for small molecule agonists of the antioxidant response element (ARE) signaling pathway measured by Nrf2-dependant transcriptional activity (AID 720636; active = well fitted curve in the direction sought with a large enough effect in the repeat runs; an effect the other way counts as inactive or inconclusive;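 also: HepG2 cells with an ARE-driven luciferase reporter; % of control where 0% means no effect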)
Outline: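 We exposed ARE-luc HepG2 cells, seeded in assay medium with 1% dialyzed FBS and allowed 6 hr to adhere, to test compounds overnight (16 hr, 37 C) before measuring luciferase with ONE-Glo.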

[12] = qHTS assay for small molecule agonists of the antioxidant response element (ARE) signaling pathway measured by Nrf2-dependant transcriptional activity - cell viability counter screen (AID 720653; active = well fitted curve in the direction sought with a large enough effect in the repeat runs; an effect the other way counts as inactive or inconclusive; also: % is scaled to controls: 0 for no effect and ±100 for the full control effect); details: ARE-bla HepG2 viability, CellTiter-Glo ATP luminescence, 16 h; stronger effect = lower value
Outline: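 ARE-bla HepG2 cells treated with compounds for 16 h at 37C; this counter screen measures viability as intracellular ATP by CellTiter-Glo luminescence after 30 min at room temperature.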

[13] = qHTS assay for cell viability of HEK293 cells (AID 743288; active = well fitted curve in the direction sought with a large enough effect; an effect the other way counts as inactive or inconclusive; also: % is scaled to controls: 0 for no effect and ±100 for the full control effect; nearly all actives have a fitted effect of over 50% in size); details: ATP luminescence (CellTiter-Glo), 18 h, stronger effect = lower value
Outline: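 Readout is luciferase-coupled ATP content (CellTiter-Glo luminescence, 30 min room temperature) as a measure of metabolically competent cells. Parental HEK293 cells were plated 5 h or more before compound addition, then treated 18 h at 37 C.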

[14] = qHTS assay for cell viability of the p53RE-bla HCT-116 cell line (AID 743292; active = well fitted curve in the direction sought with a large enough effect; an effect the other way counts as inactive or inconclusive; also: % is scaled to controls: 0 for no effect and ±100 for the full control effect; nearly all actives have a fitted effect of over 55% in size)
Outline: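 In this qHTS counter-screen, metabolically competent p53RE-bla HCT-116 cells were counted via their ATP content. Compounds were applied for 16 h at 37 C and luciferase-coupled luminescence was measured.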

Row | SMILES | Potency [1] | remaining parasite growth % (stronger effect = lower value) [2] [%] | activity, percent of control [3] [%] | remaining proliferation (% of control), lower = more inhibition [4] [%] | parasite growth, % of DMSO control [5] [%] | parasite growth remaining, % of DMSO control (lower = more inhibition) [6] [%] | parasite growth, % of control (lower = inhibition) [7] [%] | growth, % of control [8] [%] | cell viability, % of control (lower = more cytotoxic) [9] [%] | viability (% of control) [10] [%] | outcome [11] | max response [12] | max response [13] | outcome [14] | max response [1]
1 | CCN1CCN(CC(=O)Nc2ccc(-c3cccc4c(=O)cc(N5CCOCC5)oc34)c3sc4ccccc4c23)CC1 | 29.6 µM (active) | -0.258 | 0.865 | 0.111 | 5.76 | 6.58 | 16.5 | 7.23 | 1.44 | 2.53 | – | – | – | – | –
2 | C=CC(=O)Nc1cccc(Oc2nc(Nc3ccc(N4CCN(C)CC4)cc3OC)ncc2Cl)c1 | 14.8 µM (active) | 5.98 | 12.5 | 6.16 | 10.5 | 15.1 | 26.7 | 4.13 | 8 | 16.3 | – | – | – | – | –
3 | O=C(O)CCCc1c[nH]c2ccccc12 | – | – | – | – | 102 | 20.4 | 142 | 102 | 90.6 | 32.3 | inactive | 0.64% (inactive) | -3.33% (inactive) | inactive | –
4 | N#Cc1c(O)c2c(-c3ccc(-c4ccccc4O)cc3)csc2[nH]c1=O | – | 93.3 | 96 | 87.6 | 70.3 | 94.8 | 47.7 | 71.1 | 185 | 108 | – | – | – | – | 42.7% (inactive)
5 | Nc1nc(-c2nn(Cc3ccccc3F)c3ncccc23)nc(N)c1N1CCOCC1 | – | – | – | – | – | – | – | – | 199 | 101 | – | – | – | – | -6.3% (inactive)
6 | COc1cc2ncnc(Nc3ccc(F)c(Cl)c3)c2cc1NC(=O)C=CCN1CCCCC1 | 11.8 µM (active) | -0.218 | 0.401 | 0.28 | 9.04 | 8.26 | 11 | 6.53 | 10 | 3.6 | – | – | – | – | –
7 | CS(=O)(=O)N1CCN(Cc2cc3nc(-c4cccc5[nH]ncc45)nc(N4CCOCC4)c3s2)CC1 | – | – | – | – | – | – | – | – | 27.2 | 27.7 | – | – | – | – | –
8 | Clc1cccc(-n2nnnc2NCc2ccccc2Oc2ccccn2)c1Cl | – | – | – | – | – | – | – | – | 100 | 100 | – | – | – | – | –
9 | CC(NCc1ccc2c(c1)nc(NC(=O)c1ccc(-c3cn[nH]c3)s1)n2CC(C)(C)O)C(C)(C)C (configuration not stated) | 9.35 µM (active) | -1.9 | -0.339 | -1 | 5.17 | 7.07 | 9.25 | 3.84 | 2.71 | 2.63 | – | – | – | – | –
10 | C[C@@H](Oc1cc(-n2cnc3ccc(CN4CCN(C)CC4)cc32)sc1C(N)=O)c1ccccc1C(F)(F)F | 18.7 µM (active) | -0.0099 | 3.25 | 1.38 | 6.16 | 7.2 | 13.9 | 6.6 | 3.33 | 3.46 | – | – | – | – | –
